# Only a selection was taken, and hits are over-represented in it overall.
# CD40 NFkB inh: inhibitors of CD40-induced NF-kB signaling, primary screen, BL2 cells, luciferase reporter, single point; CD40L-induced, 4 h; inhibition, % at 10 µM; 83,000 compounds, 0.94% hits; AID 1053188, 2014;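 active means mean inhibition of at least 50% with a set share of replicates also reaching that level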
# Hits are given with their value; – = inactive; + = active, no number; [ ] = dose if it differs, or a comment.
SMILES,CD40 NFkB inh
Cc1noc(C)c1NC(=O)N(C)C[C@H]1OCc2ccccc2-c2ccccc2C(=O)N([C@@H](C)CO)C[C@H]1C,–
CCOC(=O)N(C)C[C@H]1OCc2ccccc2-c2ccccc2C(=O)N([C@@H](C)CO)C[C@H]1C,–
COCC#Cc1ccc([C@@H]2[C@@H](CO)N3CCCCN(Cc4cccnc4)C[C@@H]23)cc1,–
CC[N+]1(C)CCC(O)(c2ccc(OC)cc2)C(C(=O)c2ccc(OC)cc2)C1 (centres undefined),97
O=c1[nH]c(C(F)(F)F)nc2ccccc12,–
COc1ccc2c3c(n(C)c2c1)[C@H](CO)N(C(=O)C1CC1)CC31CCN(C(=O)C2CCOCC2)CC1,–
COc1ccc(C(=O)/C=C/C(=O)N(CC(=O)NC2CCCCC2)Cc2ccccc2OC)c(O)c1,–
CCNC(=O)[C@H]1[C@H](CO)[C@H]2Cn3c(ccc(-c4ccc(F)cc4)c3=O)[C@H]2N1C,–
CC(C)(C)NC(=O)/C=C/c1cccs1,–
C[C@@H]1CN([C@H](C)CO)C(=O)Cc2cc(NS(=O)(=O)c3ccc(F)cc3)ccc2O[C@@H]1CN(C)Cc1ccncc1,–
COc1ccc(-c2cc(C(=O)N3CC(C)CC(C)C3)c3ccccc3n2)cc1 (centres undefined),–
CCS(=O)(=O)N1CC2(CN(C(=O)c3cccnc3)C2)c2c(n(C)c3cc(OC)ccc23)[C@H]1CO,–
C[C@@H]1CCCCO[C@@H](CN(C)S(=O)(=O)c2ccccc2)[C@@H](C)CN([C@@H](C)CO)C(=O)c2cc(NC(=O)Nc3ccc4c(c3)OCO4)ccc2O1,–
CN1CCN(C(=O)C[C@@H]2CC[C@H]3[C@@H](COC[C@@H](O)CN3C(=O)Nc3ccc4c(c3)OCO4)O2)CC1,+[25 µM]
CC(=O)NC(CC(C)C)C(=O)NC(Cc1ccccc1)C(=O)CCl (centres undefined),–
O=C1CCCCc2sc(Br)c([N+](=O)[O-])c2N1,100
C[C@H]1CN([C@@H](C)CO)C(=O)c2cc(NC(=O)Nc3ccc(C(F)(F)F)cc3)ccc2O[C@H]1CN(C)S(=O)(=O)c1ccc(Cl)cc1,–
CC(C)CCC(CCNCc1ccccn1)c1ccc2c(c1)OCO2 (centres undefined),–
CCN(CC(=O)Nc1c(F)cccc1F)C(=O)/C=C/c1ccc(C)o1,84
CNC(=O)Nc1ccc(S(N)(=O)=O)cc1,–
C[C@@H]1CN([C@@H](C)CO)C(=O)c2c(c3ccccc3n2C)-c2ccccc2CO[C@@H]1CN(C)Cc1cccc2c1OCCCO2,–
Cc1nn2c(-c3cccnc3)ccnc2c1-c1ccccc1,–
Cn1cccc1C(=O)OCC(=O)NCc1ccc2c(c1)OCO2,–
N#Cc1cccc(-c2ccc3c(c2)[C@@H]2[C@@H](CCN2C(=O)CN2CCOCC2)[C@H](CO)N3)c1,–
COc1cccc(S(=O)(=O)N2CCCCN3[C@H](CO)[C@H](c4ccc(C5=CCCCC5)cc4)[C@H]3C2)c1,–
SMILES,CD40 NFkB inh
COc1ccc(-c2ccc3c(c2)[C@@H]2[C@@H](CCN2C(=O)C2CCC2)[C@H](CO)N3C)cc1,58
Cc1cccc(S(=O)(=O)N2C[C@@H]3[C@H](c4ccccc42)[C@@H](CO)N3C(=O)CC2CC2)c1,–
CCCNC(=O)N1CC2(CCN(CC3CCCC3)CC2)c2c(n(C)c3cc(OC)ccc23)[C@H]1CO,–
O=C(C1CC1)N1C[C@H]2[C@@H](c3ccccc31)[C@H](CO)N2S(=O)(=O)c1ccccc1,–
C[C@@H]1CN([C@H](C)CO)C(=O)c2cc(NC(=O)Nc3cccc4ccccc34)ccc2O[C@H]1CN(C)S(=O)(=O)c1cccs1,–
c1ccc(-c2noc(-c3cccnc3)n2)nc1,–
C[C@@H]1CN([C@@H](C)CO)C(=O)c2cc(NC(=O)Nc3cccc4ccccc34)ccc2O[C@@H](C)CCCCO[C@@H]1CN(C)Cc1ccc(C(F)(F)F)cc1,–
Cc1nc(Nc2nc3ccccc3o2)nc(C)c1C(=O)Nc1ccc(F)cc1,–
CCN(CC(=O)Nc1c(F)cccc1F)C(=O)/C=C/c1ccc2ccccc2n1,–
CCCC#Cc1ccc2c(c1)[C@H]1[C@H](CCN1C(=O)C1CC1)[C@H](CO)N2,–
C[C@@H]1CN([C@@H](C)CO)C(=O)Cc2cc(NC(=O)Cc3cn(C)c4ccccc34)ccc2O[C@H]1CN(C)Cc1ccc(C(F)(F)F)cc1,66.0[25 µM]
Cc1cnc(NC(=O)c2cc3c(s2)CCCC3)s1,65
Cc1noc(C)c1S(=O)(=O)Nc1ccc2c(c1)CC(=O)N([C@@H](C)CO)C[C@@H](C)[C@@H](CN(C)Cc1ccccc1)O2,–
COc1ccc2c3c(n(C)c2c1)[C@@H](CO)N(C(=O)c1ccc(F)cc1)CC31CN(C(=O)Nc2ccc(F)cc2)C1,–
